Compounds without any hit were thinned out: in the full panel of roughly 83,000, 20% have a hit.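 Activity criterion: percent growth below 10, measured after cells in 96-well plates were exposed to a single compound concentration for 48 hours.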 Active and inactive are the calls of the source.
Tested on: NCI-H322M lung
Test: NCI-60 one-dose screen, 48 h (100 = growth as untreated, 0 = no growth, -100 = all killed)
Settings: 10 µM unless noted

Row | SMILES | growth
1 | CCOc1ccccc1/C=N\Nc1ccc(S(=O)(=O)c2ccc(N/N=C/c3ccccc3OCC)cc2)cc1 | 92.1% (inactive)
2 | Nc1ccc(Cl)c([N+](=O)[O-])c1 | 106% (inactive)
3 | Oc1ccc(N=Nc2nccs2)c(O)c1 | 74.4% (inactive)
4 | O=C(N[C@@H]1CCCc2ccccc21)[C@H](CCC(=O)N1CCN(C2CCCCC2)CC1)N1C(=O)[C@@H](N2C(=O)OC[C@@H]2c2ccccc2)[C@H]1/C=C/c1ccccc1 | 34.6% (inactive)
5 | Cc1ccc(NC(=S)/N=c2/n(-c3ccccc3)nc3n2CCN3C2=NCCN2)cc1 | 103% (inactive)
6 | CCCCC1COc2cccc3c2N1C=C/C3=C\C(=O)n1ccc2ccccc21 (stereo not drawn) | 96.4% (inactive)
7 | COc1cc(C)cc2oc3oc(=O)c(-c4nc5ccccc5s4)cc3c(=O)c12 | 90% (inactive)
8 | O=C(Nc1ccccc1)Nc1ccc(C(=O)/C=C/c2ccc(N3CCCC3)cc2)cc1 | 83.2% (inactive)
9 | COc1cc(C)cc2oc3oc(=N)c(C(=O)c4ccccc4)cc3c(=O)c12 | 98% (inactive)
10 | CC[C@]12C=CCN3CC[C@@]4(c5ccc(OC)cc5N(C)[C@H]4[C@@](O)(C(=O)OC)[C@@H]1OC(=O)CCC(=O)N[C@H](Cc1c[nH]c4ccccc14)C(=O)OC)[C@@H]32 | -53.9% [100 µM] (active)
11 | CC(=O)OC[C@]12CC[C@@H]([C@@H](C)C(N)=O)[C@@H]1[C@H]1CC[C@@H]3[C@@]4(C)CC[C@H](OC(C)=O)C(C)(C)[C@@H]4CC[C@@]3(C)[C@]1(C)CC2 | -78.2% [100 µM] (active)
12 | O=c1c2c3c(sc2n2cnnc2n1Cc1ccccc1)CCCC3 | 104% (inactive)
13 | COc1cc2c(c(OC)c1)C1c3cc(OC)ccc3NC(=O)N1CC2 (stereo not drawn) | 102% (inactive)
14 | O=c1cc(-c2ccccc2)oc2cc(OCc3cn(Cc4ccc(F)cc4)nn3)cc(O)c12 | 86.1% [100 µM] (inactive)
15 | CCN(CC)c1ccc2cc(NC(=O)OCCNC(=O)CCNC(=O)[C@H](CC(C)C)NC(=O)C(C)(C)NC(=O)C(C)(C)NC(=O)[C@H](CC(C)C)NC(=O)CCNC(=O)C(C)(C)NC(=O)[C@H](CC(C)C)NC(=O)CCNC(=O)[C@@](C)(CC)NC(=O)[C@H](C)NC(=O)CCNC(=O)C(C)(C)NC(=O)[C@H](C)NC(=O)[C@@H]3CCCN3C(=O)[C@@](C)(CC)NC(=O)[C@H](Cc3ccccc3)NC(=O)C3CCCN3C(=O)C(C)(C)NC(=O)C3CCCN3C(=O)C(C)(C)NC(C)=O)c(=O)oc2c1 (stereo partly drawn) | -80.3% (active)
16 | CCCCCCCCCCCCCC[n+]1cccc(C(N)=O)c1 | 16.8% (inactive)
17 | CCOC(CNC(=O)c1cccc([N+](=O)[O-])c1)OCC | 109% (inactive)
18 | COc1ccc(/C=C/C=C\C(=O)c2ccc(-n3ccnc3)cc2)cc1 | 101% (inactive)
19 | CCNc1cc2c(cc1Br)-c1ccccc1C2=O | 87.9% (inactive)

Row | SMILES | growth
20 | C[n+]1c(-c2ccccc2)c2cc(N)ccc2c2ccccc21 | 70.8% (inactive)
21 | C/C=C/C1OC23CCCCC2C(C#N)(C(=N)O3)C1(C#N)C#N (stereo not drawn) | 102% (inactive)
22 | Fc1cc2[nH]ncc2c2c3c(c(-c4cn[nH]c4)nc12)CCCC3 | 2.77% (active)
23 | CCOC(=O)c1nn(C2CCCCO2)c2ccc(NC(=O)CN3CCCC3)cc12 (stereo not drawn) | 89.7% (inactive)
24 | Nc1nnc(CSc2nnc3n(Cc4ccccc4)c(=O)c4c5c(sc4n23)CCCC5)s1 | 111% (inactive)
25 | O=S(=O)(NCc1ccccc1)c1ncnc2nc[nH]c12 | 109% (inactive)
26 | c1cc2ccc1CNCCN1CCNCc3ccc(cc3)Oc3ccc(cc3)CNCCN(CCNCc3ccc(cc3)O2)CCNCc2ccc(cc2)Oc2ccc(cc2)CNCC1 | -28.5% (active)
27 | CS(=O)(=O)c1cccnn1 | 99.7% (inactive)
28 | N=C(N)c1ccc(-c2ccc(-c3ccc(-c4cccs4)s3)s2)cc1F | 26% (inactive)
29 | CCCSc1nc(N)nc2nc[nH]c12 | 161% (inactive)
30 | C[C@H]1[C@H](C)CC[C@]2(C(=O)O)CC[C@]3(C)C(=CC[C@@H]4[C@@]5(C)C/C(=C/c6cccnc6)[C@H](O)C(C)(C)[C@@H]5CC[C@]43C)[C@H]12 | -16.4% [100 µM] (active)
31 | O=C1CC(c2ccccc2)Cc2nc3ccc(Br)cc3cc21 (stereo not drawn) | 35.9% (inactive)
32 | C1=C[C@H]2O[C@@H]1c1ccc3[nH]ccc3c12 | 110% (inactive)
33 | CCN(CC)c1ccc(/C=C/c2ccc3cc(C)ccc3[n+]2CC)cc1 | 35.9% (inactive)
34 | O=C(Nc1cc(F)cc2cccnc12)c1cnc(N2CCNCC2)cn1 | 69.3% (inactive)
35 | C=CCCC1(C)NC(=O)NC1=O (stereo not drawn) | 108% (inactive)
36 | CC(=O)Nc1ccc2nc3ccc(NC(C)=O)cc3[n+](-c3ccccc3)c2c1 | 109% (inactive)
37 | CCCCCN(CCCCC)CCCCCCCCN1CCCc2ccccc21 | 89.9% (inactive)
38 | O=C(O)c1cccc(CN2CCN(c3cc4c(cc3F)c(=O)c(C(=O)O)cn4C3CC3)CC2)c1O | 111% (inactive)

— PubChem BioAssay (NCI)
